# According to the supplement of paper PMC6522484:
# ± gives the standard deviation of the averaged measurements.
# Test system: DLD1
# Assay: TCF/Wnt firefly luciferase reporter signal relative to plate median (fraction of plate median); higher = higher Wnt reporter signal
# Conditions: 5 µM; treatment time 24 h; reporter: 7TFP
# In short: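 After seeding in 384-well plates, colorectal cancer cell lines carrying stable lentiviral TCF/Wnt firefly luciferase reporters (7TFP or TCF4/Wnt) were left 24 h. Library compounds were then added at a final 5 µM for 24 h. A Tecan F500 reader measured firefly luciferase or CellTiterGlo luminescence on parallel plates, with each well normalised to the plate median by webcellHTS2 (additive, no log transformation), and two independent replicates averaged.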
row,SMILES,TCF/Wnt firefly luciferase reporter signal
1,"C=C1C2CCC3(C)C(c4ccoc4)OC(=O)CC13OC1CC(OC(C)=O)C(C)(C)C(CC(=O)OC)C12C (stereo not drawn) [3beta-ACETOXYDEOXYANGOLENSIC ACID, METHYL ESTER]",0.966 ± 0.13
2,CC1(C)C=CC(=O)[C@@]2(C)C1CC(=O)[C@]1(C)C2CC[C@@]2(C)[C@H](c3ccoc3)OC(=O)C3OC321 (stereo not given in full),0.99 ± 0.029
3,N[C@@H](Cc1cc(I)c(Oc2cc(I)c(O)c(I)c2)c(I)c1)C(=O)O,1.19 ± 0.057
4,COc1ccc2ccc(=O)oc2c1,0.973 ± 0.053
5,O=C1c2c(O)cccc2C([C@@H]2O[C@H](CO)[C@@H](O)[C@H](O)[C@H]2O)c2cc(CO)cc(O)c21 (stereo not given in full),1.2 ± 0.021
6,OC[C@@H](O)[C@@H](O[C@@H]1O[C@H](CO)[C@@H](O)[C@H](O)[C@H]1O)[C@H](O)[C@@H](O)CO,1.08 ± 0.12
7,CC(=O)C12OC(C)(c3ccccc3)OC1CC1C3CCC4=CC(=O)CCC4(C)C3CCC12C (stereo not given),0.977 ± 0.061
8,CC1(C)CC[C@]2(C(=O)O)CC[C@]3(C)C(=CC[C@@H]4[C@@]5(C)CC[C@H](O)C(C)(C)[C@@H]5[C@H](O)C[C@]43C)[C@@H]2C1,0.952 ± 0.018
9,CCOC(=O)[C@H](CCc1ccccc1)N[C@@H](C)C(=O)N1[C@H](C(=O)O)C[C@H]2CCCC[C@@H]21,0.912 ± 0.052
10,CC(=O)O[C@H]1CC[C@]2(C)C3=C(CC[C@H]2C1(C)C)[C@]1(C)CC[C@H]([C@H](C)CCC=C(C)C)[C@@]1(C)CC3,0.9 ± 0.098
11,COc1ccc2c(=O)c(-c3cc4c(cc3OC)OCO4)coc2c1,1.03 ± 0.042
12,OCC(S)CS (stereo not given),0.921 ± 0.057
13,COc1ccc([C@@H]2CC(=O)c3c(O)cc(O)cc3O2)cc1O,1.02 ± 0.11
14,O=c1cc(-c2ccccc2)oc2c(O)c(O)ccc12,1.13 ± 0.071
15,CC(=O)S[C@@H]1CC2=CC(=O)CC[C@]2(C)[C@H]2CC[C@@]3(C)[C@@H](CC[C@@]34CCC(=O)O4)[C@H]12,0.878 ± 0.15
16,OCc1c[nH]c2ccccc12,1.06 ± 0.064
17,O=C(O)c1cc2ccccc2[nH]1,1.12
18,CC1(C)O[C@@H]2C[C@H]3[C@@H]4C[C@H](F)C5=CC(=O)C=C[C@]5(C)[C@H]4[C@@H](O)C[C@]3(C)[C@]2(C(=O)CO)O1,0.928 ± 0.0085
19,COC(=O)[C@H]1[C@H]2C[C@H]3c4[nH]c5ccccc5c4CCN3C[C@@H]2CC[C@@H]1O,1.01 ± 0.039
20,CC[n+]1c(-c2ccccc2)c2cc(N)ccc2c2ccc(N)cc21,0.96 ± 0.085

row,SMILES,TCF/Wnt firefly luciferase reporter signal
1,CN(C)CCN(Cc1cccs1)c1ccccn1,1.01 ± 0.056
2,CCc1nc(N)nc(N)c1-c1ccc(Cl)cc1,1.1 ± 0.23
3,CC(=O)Nc1ccc(O)cc1,0.923 ± 0.12
4,COc1ccc(C(=O)CC(=O)c2ccc(C(C)(C)C)cc2)cc1,1 ± 0.098
5,COc1cccc(/C=C/C(=O)O)c1C(C)C,1.12 ± 0.26
6,CC[C@H]1OC(=O)C[C@@H](O)[C@H](C)[C@@H](O[C@@H]2O[C@H](C)[C@@H](O)[C@H](N(C)C)[C@H]2O)[C@@H](CCN2C[C@H](C)C[C@H](C)C2)C[C@@H](C)C(=O)/C=C/C(C)=C/[C@@H]1CO[C@@H]1O[C@H](C)[C@@H](O)[C@@H](OC)[C@H]1OC,1.02 ± 0.077
7,CN1[C@@H]2CC[C@H]1C[C@@H](OC(c1ccccc1)c1ccccc1)C2,0.929 ± 0.16
8,CC(=O)C[C@@H]1C[C@H](O)c2c(O)cccc2C1=O [Bhimanone],1.11 ± 0.035
9,O=c1c(-c2ccc(O)cc2)coc2cc(O)cc(O)c12,1.065 ± 0.0071
10,Cc1c(N(C)C)c(=O)n(-c2ccccc2)n1C,1.1 ± 0.028
11,CC1=CC2C(C(C)C)CCC(C)(O)C2CC1 (stereo not given),1.02 ± 0.11
12,CCN(CC)CCOC(=O)C(Cc1cccc2ccccc12)CC1CCCO1 (stereo not given),0.874 ± 0.072
13,COC(=O)C1=CO[C@@H](O[C@@H]2O[C@H](CO)[C@@H](O)[C@H](O)[C@H]2O)[C@@H]2[C@@H](C)[C@@H](O)C[C@H]12,1.01 ± 0.016
14,CN(C)CCC=C1c2ccccc2COc2ccccc21,1.06 ± 0.028
15,COC(=O)C[C@H]1C(C)(C)[C@@H](OC(C)=O)[C@@H]2CC3C4CC(=O)O[C@@H](c5ccoc5)[C@]4(C)CCC3[C@@]1(C)C2=O (stereo not given in full),0.966 ± 0.1
16,NS(=O)(=O)c1cc2c(cc1C(F)(F)F)NC(Cc1ccccc1)NS2(=O)=O (stereo not given),0.836 ± 0.075
17,Oc1ccc(Cl)c2cccnc12,0.935 ± 0.069
18,C#C[C@]1(OC(C)=O)CC[C@H]2[C@@H]3CCC4=CC(=O)CC[C@@H]4[C@H]3CC[C@@]21C,0.925 ± 0.022
19,CCCc1ncc(C[n+]2ccccc2C)c(N)n1,0.956 ± 0.057
20,CC1(C)[C@@H](O)CC[C@]2(C)[C@H]3C(=O)C=C4[C@@H]5C[C@@](C)(C(=O)O)CC[C@]5(C)CC[C@@]4(C)[C@]3(C)CC[C@@H]12,1.04 ± 0.22
